Assay [1] is described as follows: qHTS assay to identify small molecule agonists of the vitamin D receptor (VDR) signaling pathway - cell viability counter screen (AID 743224). Also: nearly all actives have a fitted effect of over 50% in size. Also: potency is read from the fitted curve at half-maximal effect. As to activity change, negative = cytotoxicity: series mostly up to about 63 µM; % is scaled to controls: 0 for no effect and ±100 for the full control effect. The essentials: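 CellTiter-Glo viability readout on VDR-bla cells, measured after 16 h of compound treatment at 37C in the same wells.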
The nature of assay [2]: qHTS assay to identify small molecule antagonists of the vitamin D receptor (VDR) signaling pathway - cell viability counter screen (AID 743225). Also: nearly all actives have a fitted effect of over 50% in size. Also: potency is read from the fitted curve at half-maximal effect. As to viability change, negative = cytotoxic: % is scaled to controls: 0 for no effect and ±100 for the full control effect. Summed up:
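VDR-UAS-bla HEK 293T cells were plated and incubated 4 h at 37C, then dosed with compound plus 3 nM (final) 1-alpha,25-dihydroxyvitamin D3 for 16 h. After the 2 h beta-lactamase read, viability in the same wells was read as CellTiter-Glo luminescence after 30 min at room temperature.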

The nature of assay [3]: qHTS assay to identify small molecule agonists of the NFkB signaling pathway - cell viability counter screen (AID 1159515; calls by dose curve; also: series mostly up to about 61 µM; % is scaled to controls: 0 for no effect and ±100 for the full control effect; nearly all actives have a fitted effect of over 55% in size). The essentials: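 Tox21 library compounds were tested for cytotoxicity against NFkB-bla ME-180 cells during a 5 hr exposure at 37 C. CellTiter-Glo luminescence served as the viability read-out.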
Background: qHTS replaces the single test concentration by a dilution series.

A short description of assay [4]: qHTS assay to identify small molecule agonists of the endoplasmic reticulum stress response signaling pathway (AID 1159516; active = well fitted activation curve with a large enough effect in the signal ratio in the repeat runs, not every such curve was filed as active; the % refers to the signal ratio; also: % is scaled to controls: 0 for no effect and ±100 for the full control effect). Summed up: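 Fluorescence at 460 and 530 nm (405 nm excitation) reports beta-lactamase from an ER stress response element in HeLa cells treated 5 hr at 37 C.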
In assay [5] the target is Nuclear receptor ROR-gamma (Homo sapiens) (UniProt P51449). As to the kind of experiment: qHTS assay to identify small molecule antagonists of the retinoid-related orphan receptor gamma (ROR-gamma) signaling pathway (AID 1159521; also: nearly all actives have a fitted effect of over 50% in size; also: potency is read from the fitted curve at half-maximal effect). Summed up: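 Tet-on ROR-gamma CHO cells with ROR response element-luciferase reporter; compounds added 2 hr before 1 uM doxycycline induction, then 16 hr at 37 C. Antagonism scored as decreased ONE-Glo luminescence.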

The nature of assay [6]: qHTS assay to identify small molecule agonists of the AP-1 signaling pathway (AID 1159526; calls by dose curve; also: % is scaled to controls: 0 for no effect and ±100 for the full control effect).
The nature of assay [7]: qHTS assay to identify small molecule agonists of the endoplasmic reticulum stress response signaling pathway - cell viability counter screen (AID 1159517; calls by dose curve; also: nearly all actives have a fitted effect of over 50% in size; also: potency is read from the fitted curve at half-maximal effect). The essentials: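 Steps: seed 1,500 ESRE-bla HeLa cells per well; incubate overnight at 37 C, 5% CO2; add compounds in DMSO for 5 hr; run FRET substrate 2 hr RT; add CellTiter-Glo, wait 30 min, read luminescence.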
Assay [8] is described as follows: qHTS assay to identify small molecule antagonists of the retinoid-related orphan receptor gamma (ROR-gamma) signaling pathway - cell viability counter screen (AID 1159520). Also: nearly all actives have a fitted effect of over 50% in size. Also: potency is read from the fitted curve at half-maximal effect. Summed up:
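Tet-on ROR gamma CHO cells were given compounds for 2 hr, then doxycycline hyclate at 1 uM final, and incubated 16 hr at 37 C. Viability was measured as ATP content by CellTiter-Glo luminescence.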

Assay [9] can be described thus: qHTS assay to identify small molecule agonists of the AP-1 signaling pathway - cell viability counter screen (AID 1159525; calls by dose curve; also: nearly all actives have a fitted effect of over 55% in size). The essentials: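 Same-well cytotoxicity counter screen of the Tox21 10K library in ME-180 cells. The readout is ATP-dependent luminescence after 5 h compound treatment. Data are normalised to DMSO and tetra n-octyl ammonium bromide controls.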

Each structure is given as a SMILES string. Records with an inconclusive call do not appear. Unmarked numbers belong to inactive results. Calls of active or inactive are those of the source. Unless noted, calls follow the shape of the dose curve; as a rule, active = well fitted curve in the direction sought with a large enough effect in the repeat runs; inconclusive = weak or mixed curves; inactive = no such curve, though single readings can be large; an effect the other way counts as inactive or inconclusive.

Regarding `Cc1ccc(N)cc1C`, the Potency entry in [1], in assay [2], in [3] and in assay [5] was “inactive” each time. Moreover, the result in assay [4] and in assay [6] was inactive.
With `CC(Cl)Cl`, the Potency result in assay [1], in assay [2], in assay [7], in assay [8], in assay [5] and in assay [9] was “inactive” in each case. The outcome in [4] and in assay [6] was inactive.
Take `CO/N=C(/C(=O)OC)c1ccccc1COc1ccccc1C`: the compound was classed as inactive in assay [4] and in [6]. The Potency entry in assay [7] and in assay [9] was “inactive” in each case. Besides, in assay [5], the Potency is 2.73 µM (active).
`CN(C)c1ccc(N(C)C)cc1`: the Potency entry in [3], in [5] and in assay [9] was “inactive” in each case. Also, the result in assay [4] was inactive.
Regarding `CC(Cl)C(C)Cl` (stereo not given), the Potency entry in [1], in [2], in [3] and in [8] was “inactive” throughout. Besides, the compound was called inactive in assay [4] and in assay [6].
In the case of `NCC(CC(=O)O)c1ccc(Cl)cc1` (stereo not given), the activity change, negative = cytotoxicity in assay [1] was 15.2% [at 0.55 µM]. Further, the results for the viability change, negative = cytotoxic in assay [2] and in [9] were 6.5% [at 0.628 µM] and -1.57% [at 0.29 µM], respectively. The activity, negative = cytotoxicity in assay [8] is -1.2% [at 0.349 µM]. Further, the activity change, negative = inhibition in assay [5] was 4.26% [at 0.35 µM]. Moreover, the activation in assay [6] was -1.64% [at 0.29 µM].
For `CCCCc1c(C)nc(NCC)nc1OS(=O)(=O)N(C)C`, the Potency entry in assay [1], in assay [2], in assay [3], in assay [7] and in assay [9] was “inactive” in each case. The result in [4] and in [6] was inactive.
Turning to `Nc1ccc(N=Nc2ccc(-c3ccc(N=Nc4c(S(=O)(=O)O)cc5cc(S(=O)(=O)O)c(N=Nc6ccccc6)c(O)c5c4N)cc3)cc2)c(N)c1`, the Potency entry in assay [3] and in assay [7] was “inactive” throughout.
Take `O=C(CBr)Nc1ccc(Cl)cc1C(=O)c1ccccc1F`: the Potency entry in assay [1], in assay [2], in assay [8] and in assay [9] was “inactive” throughout. For the same compound, the Potency in assay [7] is 23.9 µM (active).
Take `COC(C)(C)CCC[C@H](C)C/C=C/C(C)=C/C(=O)OC(C)C`: the compound was classed as inactive in assay [4] and in assay [6]. The Potency result in assay [8], in assay [5] and in assay [9] was “inactive” throughout.
Consider `Clc1cc(Cl)c(Cl)c(Cl)c1`, for which the Potency entry in [1], in assay [2], in assay [3], in [8] and in assay [9] was “inactive” throughout. Moreover, the compound was called inactive in [4] and in [6].
As for `CO[C@@H]1[C@H](OC(=O)NC(=O)CCl)CC[C@]2(CO2)[C@H]1[C@@]1(C)O[C@@H]1CC=C(C)C`, the Potency entry in assay [1] and in [2] was “inactive” each time.
For `CCOC(=O)CBr`, the Potency entry in [1], in [7] and in [8] was “inactive” throughout. For the same compound, the compound was classed as inactive in assay [4] and in assay [6].
Turning to `CCC(C)(NC(=O)c1cc(Cl)c(C)c(Cl)c1)C(=O)CCl` (stereo not given), the Potency in assay [1] is 55.3 µM (active); in assay [8], 21.8 µM (active); in [5] it was 6.15 µM (active). Further, the Potency entry in [3] is “inactive”.
As to `CCc1ccc(C(=O)NN(C(=O)c2cc(C)cc(C)c2)C(C)(C)C)cc1`, the Potency entry in assay [1], in assay [7] and in assay [8] was “inactive” each time. For the same compound, the compound was called inactive in assay [4] and in assay [6].
For `O=C(C(Cl)(Cl)Cl)C(Cl)(Cl)Cl`, the Potency entry in assay [1], in assay [3], in assay [7], in [8], in assay [5] and in assay [9] was “inactive” each time. Besides, the call in assay [6] was inactive.
Regarding `CC(C)N(CCC(C(N)=O)(c1ccccc1)c1ccccn1)C(C)C` (stereo not given), the Potency entry in assay [1], in [2], in assay [3], in assay [7], in assay [8] and in assay [5] was “inactive” throughout. Besides, the Potency result in assay [9] was “inactive”. Moreover, in assay [6], the outcome was inactive.
Turning to `O=S1OC[C@@H]2[C@H](CO1)[C@]1(Cl)C(Cl)=C(Cl)[C@@]2(Cl)C1(Cl)Cl` (stereo not given in full), the Potency in [1] is 49 µM (active). For the same compound, the Potency result in assay [8] was “inactive”.
In the case of `O=C(O)C1(c2ccc3c(c2)OC[C@H](Cc2ccc(-c4ccccc4)cc2)[C@H]3O)CCCC1`, the results for the Potency in [1], in assay [2] and in [5] were 49 µM (active), 49 µM (active) and 54.5 µM (active), respectively. Also, the Potency result in assay [3] is “inactive”. Also, the compound was classed as inactive in assay [6].
For `ClP(Cl)(Cl)(Cl)Cl`, the Potency result in [1], in assay [2], in assay [3] and in [7] was “inactive” in each case. Moreover, the result in assay [4] and in [6] was inactive.
Turning to `COc1ccc(-c2ccccc2)cc1NNC(=O)OC(C)C`, the Potency is 57.2 µM (active) in assay [1] and 51 µM (active) in assay [2]. The Potency result in assay [3], in assay [7] and in assay [9] was “inactive” throughout. Besides, the compound was called inactive in [4] and in assay [6].
On to `CCCCCCC#N`, for which the Potency entry in assay [1], in [2], in [7], in assay [8], in [5] and in [9] was “inactive” throughout. Moreover, the compound was classed as inactive in assay [6].
With `O=C(CBr)c1ccccc1`, the Potency result in [1], in [2], in assay [7], in assay [8], in assay [5] and in assay [9] was “inactive” throughout. The result in assay [4] was inactive.
As for `CN1C[C@H](CNC(=O)OCc2ccccc2)C[C@@H]2c3cccc4c3c(cn4C)C[C@H]21`, the Potency result in assay [1], in assay [2], in [7] and in [8] was “inactive” each time. In assay [4], the call was inactive.
Take `CCOP(=O)(OCC)O/C(=C/Cl)c1ccc(Cl)cc1Cl`: the outcome in assay [4] was inactive. Besides, the Potency entry in [7] and in [9] was “inactive” throughout. Also, the Potency in assay [5] was 68.6 µM (active).

(Values after PubChem BioAssay (Tox21).)
